# Measurements from PubChem BioAssay AID743279 (National Center for Advancing Translational Sciences (NCATS), 2014).
# About 17,000 (4.7%) of roughly 360,000 compounds were called active. About 5% were inconclusive and are not listed. This is one part of a sample in which actives are shown more often than they occur. No stated cut-off is given here; in the data, active means activity change below about -50%; inconclusive means mostly about -30% to -49%; inactive means weaker than that.
# Assay: qHTS for Inhibitors of Inflammasome Signaling: IL-1-beta AlphaLISA Primary Screen
# Conditions: THP-1 LPS/ATP IL-1B secretion, 16 h; at 57.5 µM, active compounds read low
# How it was run: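 THP-1 cells pretreated 1 hr with compounds (up to 57.5 uM final), then stimulated with LPS (250 ng/mL final) plus ATP (1.25 mM final); secreted IL-1B measured by AlphaLISA after 16 hr, decreased signal indicating inhibition.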
# On the % scale 0 is the no-effect control and ±100 the full control effect.
row,SMILES,activity change
1,Cc1c(NC(=O)Nc2ccccc2Cl)sc(=S)n1C,-4.03% (inactive)
2,COc1ccccc1OCc1ccc(C(=O)N2CCN(C)CC2)o1,10.8% (inactive)
3,Cn1c(NCc2cccnc2)nc2cc(-c3ccc(F)cc3)sc2c1=O,4.79% (inactive)
4,CCN(CC(=O)NC1CCS(=O)(=O)C1)c1nc(-c2cccnc2)nc2ccccc12 (stereo unspecified),-2.86% (inactive)
5,CCn1nc(C)c(CN2CCN(Cc3ccc(OC)c(C)c3C)C(CCO)C2)c1C (stereo unspecified),9.61% (inactive)
6,N#CCSc1ccccc1NC(=O)CN1C(=O)NC(CCc2ccccc2)C1=O (stereo unspecified),12.1% (inactive)
7,Cn1c(SCC(=O)Nc2ccc(Br)cc2F)nnc1-c1ccco1,-12.1% (inactive)
8,C[C@H]1Cn2cnc(C(=O)N[C@@H](Cc3c[nH]c4ccccc34)C(=O)OC(C)(C)C)c2C(=O)N1,33.4% (inactive)
9,Cc1ccc(S(=O)(=O)C2C(=O)NC3(C)CC2c2ccccc2O3)cc1 (stereo unspecified),12.4% (inactive)
10,CCOC(=O)[C@]12CCCC=C1N(Cc1cccc3ccccc13)C(=O)[C@H](CC(=O)NCC13CC4CC(CC(C4)C1)C3)C2,-26.5% (inactive)
11,C[n+]1cccc(C(=O)O)c1,-10.8% (inactive)
12,CSc1ccccc1NC(=O)COC(=O)CCCOc1ccc(C)cc1,13.8% (inactive)
13,Cc1c(C(=O)NCC2CC2)sc(=O)n1Cc1cccc(F)c1,-16.4% (inactive)
14,CC1(c2cccc(N)c2)OCCO1,-13.4% (inactive)
15,COc1cc(C(=O)N2CCN(C)CC2)cc(OC)c1OC,42.7% (inactive)
16,Cc1cc(C(=O)CCl)c(C)n1CC1COc2ccccc2O1 (stereo unspecified),-68.9% (active)
17,COc1cccc(-c2cnc3c(NC(C)=O)cc(-c4cccc(NC(C)=O)c4)cn23)c1,10.8% (inactive)
18,Cc1ccc(/C=C2/SC(=S)N(CCC(=O)NCCCN3CCOCC3)C2=O)cc1,-83.3% (active)
19,O=C1CS(=O)CN1c1ccc(Oc2ccccc2)cc1 (stereo unspecified),15% (inactive)
20,Cc1nccn1-c1ccc(NC(=O)[C@H]2O[C@@H](n3cnc4c(N)ncnc43)[C@H](O)[C@@H]2O)cc1,-25.6% (inactive)
21,O=C(Nc1cccc(Cc2ccccc2)c1)Nc1ccc2nc([C@@H]3O[C@H](CO)[C@@H](O)[C@H](O)[C@H]3O)[nH]c2c1,33.4% (inactive)
22,O=C(C1=C[C@H](c2coc3ccccc3c2=O)C[C@H](OCc2ccc(CO)cc2)O1)N1CCOCC1,-3.08% (inactive)
23,O=C(Nc1ccc(S(=O)(=O)Nc2ccccn2)cc1)c1ccccc1,inactive

row,SMILES,activity change
1,COc1cc(OC)c(C(=O)NNC(=O)c2ccccc2-n2cccc2)cc1OC,3.76% (inactive)
2,CC(=O)Nc1cncc(-c2ccccc2CO)n1,5.55% (inactive)
3,Cc1ccccc1NC(=O)Cn1cc(C(=O)C2CC2)c2ccccc21,16.9% (inactive)
4,CC(C)C1Cc2[nH][nH]c(=O)c2C(c2ccc(Cl)cc2)O1 (stereo unspecified),0.108% (inactive)
5,CNC(=O)C[C@H]1C(=O)N(Cc2ccccc2)C[C@@H]1CSC,-8.27% (inactive)
6,COc1ccccc1-n1c(C)nc2cc(C(=O)NCc3ccc4c(c3)OCO4)ccc21,-65.9% (active)
7,Cc1cccc(NS(=O)(=O)c2ccc(C)c(C(=O)NCC(c3ccccc3)N(C)C)c2)c1 (stereo unspecified),-29.1% (inactive)
8,CCC(C)N1C(=O)S/C(=C/c2ccc(Sc3nc4ccccc4[nH]3)o2)C1=O (stereo unspecified),-96.1% (active)
9,O=C(c1ccc(OC2CCN(C/C=C/c3ccc(F)cc3)CC2)cc1)N1CCCCC1,-63.7% (active)
10,O=C(COC(=O)c1cncc(Br)c1)Nc1ccc(S(=O)(=O)N2CCOCC2)cc1,-5.39% (inactive)
11,CNC(=S)N/N=C/c1cn(Cc2ccc(C)cc2)c2ccccc12,-7.55% (inactive)
12,CC(=O)c1ccc(NC(=O)C(C)NCc2ccc(Cl)cc2)cc1 (stereo unspecified),-14.8% (inactive)
13,CCN1C[C@@H]2[C@@H]3C(=O)N(Cc4ccccc4)C(=O)[C@@H]3[C@](C)(C1=O)N2C(=O)c1ccc(C(C)(C)C)cc1,0% (inactive)
14,CCCc1cc(=O)n2[nH]c(SCc3ccccc3)nc2n1,12.3% (inactive)
15,Cc1ccccc1NC(=O)CSC(=O)c1ccccc1,22.2% (inactive)
16,CC(=O)Nc1ccc(-c2cn3cccnc3n2)cc1,-2.21% (inactive)
17,CCOC(=O)CSc1nncc2ccc(OC)c(OC)c12,-8.55% (inactive)
18,COC(=O)c1ccccc1Oc1c(F)c(F)nc(N2CCOCC2)c1F,5.09% (inactive)
19,Cc1cccc2cc(CN(Cc3nnnn3Cc3ccccc3)C3CCCC3)c(=O)[nH]c12,-64.3% (active)
20,CCOC1=C2CN(S(=O)(=O)c3ccc(C)cc3)[C@H](c3cccs3)C[C@H]2[C@H]2C(=O)N(c3ccccc3)C(=O)[C@H]2C1,91.6% (inactive)
21,O=C(Nc1ccc(F)c([N+](=O)[O-])c1)C1CC(=O)N(Cc2ccccc2)C1 (stereo unspecified),-91% (active)
22,CN=C(NC#N)NCCSCc1nc[nH]c1C,33.7% (inactive)
23,CCCCn1nnnc1C(c1ccccc1)N1CCN(c2ccccc2OC)CC1 (stereo unspecified),-1.89% (inactive)

row,SMILES,activity change
1,Cc1[nH]c2ccccc2c1C(=O)COC(=O)c1c(-c2ccccc2)noc1C,-59.9% (active)
2,CCOc1ccccc1N1CCN(C(=O)COc2ccc3c(C)cc(=O)oc3c2)CC1,23% (inactive)
3,O=C1C=CC(=O)N1c1ccc(N2CCCCC2)cc1,-102% (active)
4,O=C1CSC(c2ccc(Cl)cc2)N1 (stereo unspecified),0% (inactive)
5,O=C(OCc1cc(Cl)ccc1OC(F)F)c1cccnc1,26% (inactive)
6,Cc1cc(C)cc(Oc2nc3c(C)cccn3c(=O)c2/C=C(\C#N)C(=O)NC2CCS(=O)(=O)C2)c1 (stereo unspecified),-109% (active)
7,CC(=O)Nc1ccc(C(=O)Nc2cc(S(=O)(=O)N3CCOCC3)ccc2N2CCOCC2)cc1,-12.6% (inactive)
8,Cc1c(C(=O)Nc2ccccc2)sc2nc3n(c(=O)c12)CCCCC3,-7.47% (inactive)
9,COc1cccc(-c2cc3nc(NCc4ccccc4OC)n(C)c(=O)c3s2)c1,0.83% (inactive)
10,O=C(NCCN1CCN(C(=O)c2cccc([N+](=O)[O-])c2)CC1)C(=O)NCc1ccc(Cl)cc1,-11.8% (inactive)
11,C/C(=N\NC(=O)c1ccccc1F)c1ccccn1,-100% (active)
12,Nc1cccc(OCCCCCOc2cccc(N)c2)c1,-27.6% (inactive)
13,CC(C)CCC(=O)Nc1cc(S(=O)(=O)N2CCOCC2)ccc1N1CCCC1,-21.6% (inactive)
14,CC(C)(C)CC(C)(C)NCC(O)COCCOc1ccc(Br)cc1 (stereo unspecified),-99.4% (active)
15,CN1CCN(S(=O)(=O)c2cccc(C(=O)Nc3cccc(S(N)(=O)=O)c3)c2)CC1,6.7% (inactive)
16,CC(C)(C)c1nnc2sc(SCC(O)=C(C#N)c3nc4ccccc4[nH]3)nn2c1=O,20.2% (inactive)
17,CCOc1ccc(Br)cc1S(=O)(=O)Nc1cccc(S(=O)(=O)N(CC)CC)c1,-3.12% (inactive)
18,CCOC(=O)[C@]12CCCC=C1N(Cc1ccc3c(c1)OCO3)C(=O)[C@H](CC(=O)N1CCN(C(=O)c3ccco3)CC1)C2,-17.6% (inactive)
19,CCOC(=O)c1cc(-c2sc(NC(=O)c3ccccc3)nc2C)n(CCO)n1,-3.33% (inactive)
20,CN(CC(=O)Nc1ccccc1[N+](=O)[O-])Cc1ccc(Br)cc1,-6.83% (inactive)
21,CCOC(=O)Cc1csc(NC(=O)CSc2ccc(Br)cc2)n1,35.1% (inactive)
22,COc1cc(C=O)c(Br)cc1OCC(=O)NCc1ccccc1,-25.7% (inactive)
23,CCC(C)Sc1nc(C)nc2c1c(=O)n(C)c(=O)n2C (stereo unspecified),11.7% (inactive)

row,SMILES,activity change
1,C=CCOc1ccc(/C=C/C(=O)OC(C)C(=O)Nc2ccc(NC(C)=O)cc2)cc1 (stereo unspecified),-0.196% (inactive)
2,Cc1nc(N)sc1-c1ccccc1,-26.3% (inactive)
3,CCc1cccc(C)c1N(C(=O)Cn1c(CO)nc2ccccc21)C(C)COC (stereo unspecified),-5.47% (inactive)
4,O=C(Nc1nnc(-c2ccccc2)o1)c1cc(-c2cccs2)nc2ccccc12,23% (inactive)
5,Cc1cc(=O)c2ccc(NC(=O)c3ccccc3)cc2[nH]1,-15.4% (inactive)
6,C=CCN(CC=C)C(=O)COC(=O)c1n[nH]c2ccccc12,18.7% (inactive)
7,CCCc1nc2sc3c(c2c(=O)n1NC(=O)CCCl)CCCC3,-96.6% (active)
8,O=C1c2ccccc2-c2ncnc3c(N4CCOCC4)cc(N4CCOCC4)c1c23,-66.7% (active)
9,CC1Oc2ccccc2N(Cc2cccnc2)C1=O (stereo unspecified),-12.7% (inactive)
10,CC(C)=CCc1c(O)c(CC=C(C)C)c2occ(-c3ccc(O)cc3)c(=O)c2c1O,-78.8% (active)
11,C=C(C)COc1ccc(-c2nc(N)ncc2-c2ccccc2OC)c(O)c1,-26.4% (inactive)
12,CN1CCOC1c1ccc(C2OCCN2C)cc1 (stereo unspecified),5.1% (inactive)
13,O=[N+]([O-])/C=C/c1ccc2c(ccn2Cc2ccccc2)c1,-90.5% (active)
14,CCc1nc2ccc(C(=O)N3CCC(O)(Cc4ccccc4)CC3)cn2c1N(C)C(=O)Cc1ccccc1,1.17% (inactive)
15,CCCCn1c(N)c(N(CCOC)C(=O)c2cccc(OCc3ccccc3)c2)c(=O)[nH]c1=O,-4.76% (inactive)
16,CCCCCC(=O)N1C[C@H](O)[C@@H](n2cc(COC(=O)c3ccccc3)nn2)C[C@@H]1c1ccc(C)cc1,-14.9% (inactive)
17,C=CCOc1ccc(/C=C2/C(=O)ON=C2C)cc1OCC,-98.7% (active)
18,Cc1ccc(C)c(C(O)c2ncc(-c3cccc4ccccc34)[nH]2)c1 (stereo unspecified),4.1% (inactive)
19,COc1ccccc1Cc1c(-c2ccc(Cl)cc2)nc2c3ccccc3ccn12,4.19% (inactive)
20,CC(Sc1nncn1C)C(=O)NCCC1=CCCCC1 (stereo unspecified),1.27% (inactive)
21,COc1ccc(-c2[nH][nH]c(=O)c2NC(=O)c2ccc([N+](=O)[O-])cc2)cc1,16% (inactive)
22,Cc1ccc(C(=O)Nc2c(-c3ccccc3)[nH][nH]c2=O)cc1,0% (inactive)
